Measurements as given in the supplement of paper PMC6555819.

How the values were obtained:
Test in all cases: PBM binding z-score (relative to random genomic background probes); higher = stronger binding; sequences stand for … in GC…GCGATTGACAGCGTAGAATGAAGG
[1] = test system: FXR:RXRa (NR concentration 270 nM, RXRa partner concentration 90 nM)
In short: (§1)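 Scanned fluorescence from custom Agilent 4×180K protein-binding microarrays was regression-normalized. Binding z-scores use random background probes as reference. Ligand-free nuclear receptor dimers were incubated on the arrays for 1 h and detected with antibodies against each partner (one per run).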

[2] = test system: LXRa:RXRa (NR concentration 270 nM, RXRa partner concentration 90 nM)
In short: as §1

[3] = test system: LXRa homodimer (NR concentration 270 nM)
In short: as §1

[4] = test system: LXRb:RXRa (NR concentration 270 nM, RXRa partner concentration 90 nM)
In short: as §1

[5] = test system: LXRb homodimer (NR concentration 270 nM)
In short: as §1

[6] = test system: PPARa:RXRa (NR concentration 270 nM, RXRa partner concentration 90 nM)
In short: as §1

[7] = test system: PPARg:RXRa (NR concentration 180 nM, RXRa partner concentration 90 nM)
In short: as §1

[8] = test system: PPARg:RXRa 270nM:90nM, anti-RXR (NR concentration 270 nM, RXRa partner concentration 90 nM)
In short: as §1

[9] = test system: PPARg:RXRa 30nM:10nM, anti-RXR (NR concentration 30 nM, RXRa partner concentration 10 nM)
In short: as §1

[10] = test system: PPARg:RXRa 90nM:30nM, anti-RXR (NR concentration 90 nM, RXRa partner concentration 30 nM)
In short: as §1

| Sequence | PBM binding z-score [1] | PBM binding z-score [2] | PBM binding z-score [3] | PBM binding z-score [4] | PBM binding z-score [5] | PBM binding z-score [6] | PBM binding z-score [7] | PBM binding z-score [8] | PBM binding z-score [9] | PBM binding z-score [10] |
| --- | --- | --- | --- | --- | --- | --- | --- | --- | --- | --- |
| GCTTACGGGTCAAAGGTTAGAGCATGAATAGAAT | 7.32 | 5.34 | 0.175 | 5.27 | -0.0451 | 6.73 | 10.6 | 8.89 | 8.08 | 9.45 |
| CCGACTGGGGCAGAAAGGTTACCTTACCATCCGG | -0.0725 | 0.286 | -0.251 | 0.547 | -1.39 | 1.73 | 1.36 | 2.55 | 0.398 | 1.91 |
| CCTGGCAGGCCAATCTGGGTCACTCAAGGCTTGA | 0.937 | 0.927 | -0.703 | 0.276 | -1.26 | 2.69 | 1.37 | 2.06 | -0.284 | 1.22 |
| TCTATTAGATGATTAGGGCAACCGAAACAGCGGA | 0.507 | 0.432 | 0.054 | 0.49 | 0.329 | 0.871 | 0.674 | 1.88 | 3.31 | 2.68 |
| AGAGCGAGGGCACGCTGAGTTGATAGCAGAGTAG | 0.547 | 0.397 | -0.567 | -0.142 | -1.31 | 1.17 | 0.555 | -0.0392 | -0.58 | -0.152 |
| CGTCAAAGTTCAAAGTAACGTAACAGAAAGCAGC | 6.87 | 6.57 | 4.32 | 4.01 | 2.75 | 4.91 | 4.43 | 5.36 | 2.18 | 4.17 |
| ACTAGCAGGCCAAGTTTGGTTCACTCAAACAAAG | -0.324 | -0.317 | -0.342 | -0.0394 | -0.539 | 0.158 | -0.322 | -0.162 | -0.424 | -0.301 |
| CCGACTGGGCCAAAGGTCATTGATTCCAATGCTC | 4.37 | 4.94 | 3.7 | 4.49 | 0.0732 | 6.09 | 11 | 10 | 8.79 | 12.1 |
| CGGACTAGGTCATCCAGGACAGTGAATACATTGA | 3.64 | 2.45 | 0.39 | 1.81 | -0.227 | 4.22 | 6.64 | 5.63 | 3.03 | 4.87 |
| GCTAGTTGGTCAGTAAAAGGTCACTCACCGGTCG | 2.88 | 3.91 | 4.1 | 3.49 | 0.861 | 3.87 | 1.93 | 4.19 | 1.77 | 3.49 |
| ACTGGCAGGCCAAGTTTGGGTCACTCAAACAAAG | 0.314 | 0.00721 | -0.384 | 0.727 | -0.59 | 1.36 | -0.374 | -0.085 | -0.662 | -0.496 |
| TCGAGTAGGTGAGTCGGGGCATTCAGCCAACATA | -0.0608 | -0.132 | -0.66 | 0.164 | -0.758 | 0.821 | 0.173 | 0.652 | 0.673 | 0.803 |
| CCTAGTTGGTCAGGATGTCACACACCGGATATGA | -0.184 | -0.0235 | 0.256 | 0.227 | 0.348 | 0.0864 | 0.898 | 0.76 | -0.14 | 0.424 |
| TCGAGTAGGTTCGGGGCATTCAGAATGGCGTCGA | -0.238 | -0.318 | -0.554 | -0.184 | -1.07 | 0.187 | -0.622 | 0.0439 | 0.452 | 0.234 |
| CGAACTAGGTTAGAACAGGACAGTGAAGGATGAT | 0.283 | 0.174 | -0.0175 | -0.235 | 0.0334 | 1.22 | 1.6 | 1.27 | 0.448 | 0.886 |
| AATACAGGGTCATCGTAGGCCGGAGTACGCACAG | 6.87 | 6.14 | 2.19 | 4.53 | 1.37 | 5.62 | 6.36 | 5.92 | 2.34 | 4.59 |
| GTAACAAGGTGAATAGGTCGTTGATGAGTAGGCG | 1.22 | 1.04 | 0.00254 | 0.69 | -0.186 | 2.9 | 2.64 | 2.88 | 1.27 | 2.48 |
| TTACCAAGGTAAAGGTCGTTGATCCCTCTGTAGA | 3.54 | 3.56 | 0.635 | 2.91 | -0.332 | 4.13 | 6.84 | 7.33 | 5.9 | 7.74 |
| TCGAGTAGGTTCCCAATGGGGCATTCAGCTTTCT | -0.431 | -0.384 | -0.577 | -0.1 | -1.76 | -0.101 | -0.771 | 0.361 | 0.7 | 0.426 |
| TCTAGTAGTTGAAGGGCAACCGACGAGTCCGTTT | 0.63 | 0.618 | -0.0916 | 0.268 | -0.134 | 0.455 | -0.018 | 1.65 | 2.83 | 2.22 |
| CAACCTAGGTCAAAGGTCAAAGTCGAGCCAACCA | 8.61 | 7.41 | 5.72 | 7.42 | 3.03 | 7.49 | 12.5 | 10.1 | 10.9 | 11.3 |
| TCTAGTTGGTCAATGGTCACACACTCGAAATGCG | 0.812 | 0.861 | 0.28 | 0.966 | 0.461 | 1.74 | 2.89 | 4.7 | 4.08 | 4.79 |
| AATACAGAGTCATCGTAGGCCAGAGTACGCACAG | 0.102 | 0.331 | -0.311 | -0.227 | -0.569 | -0.149 | 0.955 | 0.273 | -0.0148 | 0.175 |
